Results on 19 compounds are retold here after PubChem BioAssay (NCATS).

“And” between values parts separate entries of the source, which are not always exact repeats. Identical values can stand only once. Inconclusive results are not listed. Unmarked numbers belong to inactive results. The source made the active and inactive calls. Calls come from the whole dose curve; as a rule, active = well fitted curve in the direction sought with a large enough effect; inconclusive = small, poorly fitted or top-dose-only effect, or another doubt; inactive = no such curve, though single readings can be large; an effect the other way counts as inactive or inconclusive.

Assay [1] is described as follows: Viability qHTS for spleen associated tyrosine kinase inhibitor (SYKi) drug resistant MV4-11 cells (AID 1963824). Note: nearly all actives have a fitted effect of over 35% in size. The procedure, abridged:
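SYK-inhibitor-resistant MV4-11 AML cells were seeded at 500 per well onto compound and cultured 72 hours (37 °C, 5% CO2). CellTiter-Glo was then added, and after 10 min at room temperature, luminescence gave viability.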

Assay [2] is described as follows: Quantitative highthroughput screen to assess conditional lethalithy of NOMO1 cells grown in RPMI1640 with untreated serum (RPMI+s) (AID 1963876).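 For Viability: 100% = DMSO wells and 0% = empty wells without cells.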 Note: nearly all actives have a fitted effect of over 35% in size. The procedure, abridged:
(§1)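 Each medium arm—HPLM with 10% dialyzed FBS, or RPMI1640 with 5 mM glucose and 10% untreated or dialyzed FBS—was screened against an 11-point, 3-fold compound titration for 48 h at 37 °C, with CellTiter-Glo luminescence as endpoint.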

Assay [3] can be described thus: Quantitative highthroughput screen to assess conditional lethalithy of NOMO1 cells grown in Human Plasma-Like Medium with dialyzed fetal bovine serum (HPLM+ds) (AID 1963878).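 For Viability: 100% = DMSO wells and 0% = empty wells on each plate.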 Note: nearly all actives have a fitted effect of over 35% in size. The procedure, abridged: as §1
Assay [4] in a line: Quantitative highthroughput screen to assess conditional lethalithy of P12 Ichikawa cells grown in Human Plasma-Like Medium with dialyzed fetal bovine serum (HPLM+ds) (AID 1963879). For Viability: series mostly up to about 46 µM. Note: nearly all actives have a fitted effect of over 35% in size. The conditions noted are these: Potency: viability. In a few lines: as §1
Assay [5] in a line: Quantitative highthroughput screen to assess conditional lethalithy of P12 Ichikawa cells grown in RPMI1640 with dialyzed fetal bovine serum (RPMI+ds) (AID 1963880).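 For Viability: 100% = DMSO wells and 0% = empty wells on each plate.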 Note: nearly all actives have a fitted effect of over 35% in size. The settings on record: Potency: P12-Ichikawa viability. The procedure, abridged:
as §1

A short description of assay [6]: Quantitative highthroughput screen to assess conditional lethalithy of P12 Ichikawa cells grown in RPMI1640 with untreated serum (RPMI+s) (AID 1963881).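 For Viability: series mostly up to about 46 µM; 100% = DMSO wells and 0% = empty wells without cells.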 Note: nearly all actives have a fitted effect of over 35% in size. The settings on record: Potency: viability. In a few lines: as §1
Assay [7] in a line: Quantitative highthroughput screen to assess conditional lethalithy of NOMO1 cells grown in RPMI1640 with dialyzed fetal bovine serum (RPMI+ds) (AID 1963877).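 For Viability: series mostly up to about 46 µM; 100% = DMSO control wells and 0% = empty wells.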 Note: nearly all actives have a fitted effect of over 30% in size. The procedure, abridged: as §1
The nature of assay [8]: Cellular viability qHTS for adrenocortical cancer (ACC) cell line SW-13 (AID 1963989).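 For activity (max response): cells grown in serum-free medium with ITS supplement; % is set by controls: 0 for no effect and ±100 for the full control effect.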 Note: nearly all actives have a fitted effect of over 65% in size. The settings on record: SW-13 ACC cells viability, CellTiter-Glo, 48 h; activity (max response): hits give low values. The procedure, abridged:
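Compound titrations (up to 46 uM final, in DMSO) were applied to SW-13 cells for 48 h at 37C/5% CO2. Reading used CellTiter-Glo after 20 min at room temperature; fitted curves yielded IC50 and efficacy.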

The nature of assay [9]: Cellular viability qHTS for adrenocortical cancer (ACC) cell line NCI-H295R (AID 1963990). Note: nearly all actives have a fitted effect of over 60% in size. In a few lines: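 Readout: CellTiter-Glo luminescence, 20 min RT. Exposure: 48 h, 37C/5% CO2. Cells: NCI-H295R, ITS-DMEM serum-free. Range: up to 46 uM. Analysis: 4PL fit, IC50 plus efficacy.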
A short description of assay [10]: Quantitative highthroughput screen to assess conditional lethalithy of SEM cells grown in Human Plasma-Like Medium with dialyzed fetal bovine serum (HPLM+ds) (AID 1963882). For Viability: series mostly up to about 46 µM. Note: nearly all actives have a fitted effect of over 35% in size. The procedure, abridged: as §1
Assay [11] in a line: Quantitative highthroughput screen to assess conditional lethalithy of SEM cells grown in RPMI1640 with unreated serum (RPMI+s) (AID 1963883).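 For Viability: 100% = DMSO wells and 0% = empty wells without cells.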 Note: nearly all actives have a fitted effect of over 35% in size. The procedure, abridged: as §1
Assay [12] is described as follows: Quantitative highthroughput screen to assess conditional lethalithy of SEM cells grown in RPMI1640 with dialyzed fetal bovine serum (RPMI+ds) (AID 1963884).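 For Viability: series mostly up to about 46 µM; 100% = DMSO control wells and 0% = empty wells without cells.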 Note: nearly all actives have a fitted effect of over 35% in size. The procedure, abridged: as §1
Potency is the fitted concentration of half-maximal effect.

In the case of `CN(C)CC(C)(C)CNc1nn2c(-c3ccccc3)nnc2cc1C1CCC1`, the Potency in assay [1] is 0.0103 µM (active); in assay [2] it was 20.9 µM (active); in assay [3] it was 10.5 µM (active); in [4] it was 10.5 µM (active); in [5], 18.7 µM (active); in assay [6], 16.6 µM (active).

For `c1cc(N[C@@H]2CCNC2)nc(-c2cnc3ccc(-c4cn[nH]c4)cn23)c1`, the figures for the Potency in assay [1], in assay [7] and in assay [8] were 0.0066 µM (active), 5.9 µM (active) and 3.98 µM (active), respectively. In addition, the Potency entry in assay [2] and in assay [9] was “inactive” throughout.

`Nc1cccc2c1C(=O)N(C1CCC(=O)NC1=O)C2=O` (stereo not drawn): the Potency result in assay [1], in assay [2], in assay [7] and in [9] was “inactive” each time. In addition, the figures for the Potency in assay [5] and in [6] were 14.8 µM (active) and 16.6 µM (active), respectively. Besides, the activity (max response) in assay [8] is 11.8%.

In the case of `OCCn1cc(-c2cnc3nnn(Cc4ccc5ncccc5c4)c3n2)cn1`, the Potency in assay [1] is 20.9 µM (active). The Potency entry in [2], in assay [7], in assay [5], in assay [6] and in assay [9] was “inactive” throughout.

With `NC1(Cc2ccc(Cl)cc2)CCN(c2ncnc3[nH]ccc23)CC1`, the Potency in [1] was 5.25 µM (active); in [2] it was 10.5 µM (active); in [7], 9.35 µM (active); in assay [10], 6.62 µM (active); in assay [11] it was 5.26 µM (active); in assay [12], 7.43 µM (active). For the same compound, the Potency in assay [9] was 20 µM (active).

As for `O=C(O)c1ccc2cc(-c3ccc(O)c(C45CC6CC(CC(C6)C4)C5)c3)ccc2c1`, the Potency in [1] was 0.417 µM (active); in [2] it was 1.05 µM (active); in assay [4], 0.59 µM (active); in [5] it was 0.418 µM (active); in assay [6], 0.469 µM (active); in assay [10] it was 0.372 µM (active). In addition, the figures for the Potency in [11], in assay [12] and in assay [9] were 0.372 µM (active), 0.235 µM (active) and 0.708 µM (active), respectively.

`Cc1ccc(-n2[nH]c(C)c(N=Nc3cccc(-c4cccc(C(=O)O)c4)c3O)c2=O)cc1C`: the Potency in assay [1] was 13.3 µM (active); in [4], 16.6 µM (active). Besides, the Potency result in assay [2] is “inactive”. The activity (max response) in assay [8] is 7.78%.

Regarding `CCOc1cc(CC(=O)N[C@@H](CC(C)C)c2ccccc2N2CCCCC2)ccc1C(=O)O`, the Potency entry in assay [1], in [10], in assay [11] and in [12] was “inactive” each time. Moreover, the Potency in assay [2] was 0.332 µM (active); in assay [4] it was 2.35 µM (active); in assay [6], 2.64 µM (active); in assay [9] it was 25.1 µM (active).

With `O=C(O)c1ccc(Nc2ncc3c(n2)-c2ccc(Cl)cc2C(c2c(F)cccc2F)=NC3)cc1`, the Potency in [1] was 0.206 µM (active); in assay [7], 0.662 µM (active); in assay [4] it was 1.18 µM (active); in [6], 0.935 µM (active). Besides, the activity (max response) in [8] is -30%.

As to `Nc1ccn([C@@H]2C(F)=C(CO)[C@@H](O)[C@H]2O)c(=O)n1`, the Potency in assay [1] was 1.03 µM (active); in [7] it was 2.95 µM (active); in [3], 2.63 µM (active); in assay [4] it was 1.66 µM (active); in [5], 6.6 µM (active); in assay [12], 1.48 µM (active).

For the compound `Nc1nc(=O)n([C@H]2C[C@H](O)[C@@H](CO)O2)cc1F`, the Potency in [1] is 0.0295 µM (active); in assay [7], 0.0209 µM (active); in assay [5], 0.0833 µM (active); in [6] it was 0.105 µM (active).

For `Cc1ccnc2c1NC(=O)c1cccnc1N2C1CC1`, the Potency result in assay [1], in assay [4], in assay [5], in [6], in assay [10] and in assay [11] was “inactive” each time. In addition, the Potency result in [12] and in assay [9] was “inactive” in each case. Moreover, the Potency in assay [7] was 2.09 µM (active). Besides, in assay [8], the activity (max response) is -0.191%.

Regarding `COc1cc([C@@H](CC(=O)O)c2ccc(C)c(CN3C[C@@H](C)Oc4ccccc4S3(=O)=O)c2)cc2nnn(C)c12`, the Potency was 7.42 µM (active) in assay [1] and 8.31 µM (active) in assay [4]. For the same compound, the Potency entry in [2] and in [9] was “inactive” in each case.

With `C[C@@H]1CN(CC(=O)N2CC(C)(C)c3ncc(Cc4ccc(F)cc4)cc32)[C@@H](CN2CCOC[C@H]2C)CN1`, the Potency in [1] was 0.468 µM (active). The Potency entry in assay [2], in assay [4], in assay [5], in assay [6], in assay [10] and in [12] was “inactive” each time. In addition, the activity (max response) in assay [8] was -27%.

For `CCCNCC(O)COc1ccccc1C(=O)CCc1ccccc1` (stereo not drawn), in assay [1], the Potency was 15 µM (active) and 16.6 µM (active). The Potency entry in [7], in assay [3], in assay [4], in assay [5], in assay [6] and in assay [10] was “inactive” throughout. The Potency entry in assay [11] is “inactive”.

For `CC(C)OC(=O)OCOP(=O)(CO[C@H](C)Cn1cnc2c(N)ncnc21)OCOC(=O)OC(C)C`, the Potency in [1] was 9.44 µM (active); in assay [7] it was 23.5 µM (active). Also, the Potency result in assay [4], in assay [5] and in [9] was “inactive” in each case.

As to `O=C(c1cc(Cc2n[nH]c(=O)c3ccccc23)ccc1F)N1CCN(C(=O)C2CC2)CC1`, the Potency in assay [1] was 16.6 µM (active); in assay [5] it was 20.9 µM (active); in [11] it was 6.62 µM (active). Also, the Potency result in [2] and in [9] was “inactive” throughout.

As to `COc1cc2c(NC3CCN(C(C)C)CC3)nc(C3CCCCC3)nc2cc1OCCCN1CCCC1`, the Potency in assay [1] was 3.32 µM (active); in [7], 20.9 µM (active); in assay [3], 23.5 µM (active); in assay [5], 20.9 µM (active); in [6], 23.5 µM (active); in assay [10] it was 16.6 µM (active). The Potency is 26.4 µM (active) in [11] and 17.8 µM (active) in assay [8].

Take `Nc1nc2[nH]cc(CCc3ccc(C(=O)N[C@@H](CCC(=O)O)C(=O)O)cc3)c2c(=O)[nH]1`: the Potency in assay [1] is 0.263 µM (active); in assay [9], 3.16 µM (active). The Potency entry in assay [2] was “inactive”.
